# Measurements taken from article PMC4336329 (PLoS ONE, 2015).
# Among all 310,000 compounds or so, about 14,000 (4.5%) showed an effect of 50% or more. Effects have a minus sign here. The list comes from a sample in which strong results are over-represented; it also holds similar structures and randomly drawn compounds.
# Molecular target: human ether-à-go-go-related gene (hERG) potassium channel (human, UniProt Q12809)
# Assay: primary screen, population patch clamp on CHO cells stably expressing hERG; higher = less effect of the substance
# 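Also: peak tail current of the secondary pulse compared with the same well before compound.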
# Sequence of human ether-à-go-go-related gene (hERG) potassium channel (Q12809 whole entry, looked up): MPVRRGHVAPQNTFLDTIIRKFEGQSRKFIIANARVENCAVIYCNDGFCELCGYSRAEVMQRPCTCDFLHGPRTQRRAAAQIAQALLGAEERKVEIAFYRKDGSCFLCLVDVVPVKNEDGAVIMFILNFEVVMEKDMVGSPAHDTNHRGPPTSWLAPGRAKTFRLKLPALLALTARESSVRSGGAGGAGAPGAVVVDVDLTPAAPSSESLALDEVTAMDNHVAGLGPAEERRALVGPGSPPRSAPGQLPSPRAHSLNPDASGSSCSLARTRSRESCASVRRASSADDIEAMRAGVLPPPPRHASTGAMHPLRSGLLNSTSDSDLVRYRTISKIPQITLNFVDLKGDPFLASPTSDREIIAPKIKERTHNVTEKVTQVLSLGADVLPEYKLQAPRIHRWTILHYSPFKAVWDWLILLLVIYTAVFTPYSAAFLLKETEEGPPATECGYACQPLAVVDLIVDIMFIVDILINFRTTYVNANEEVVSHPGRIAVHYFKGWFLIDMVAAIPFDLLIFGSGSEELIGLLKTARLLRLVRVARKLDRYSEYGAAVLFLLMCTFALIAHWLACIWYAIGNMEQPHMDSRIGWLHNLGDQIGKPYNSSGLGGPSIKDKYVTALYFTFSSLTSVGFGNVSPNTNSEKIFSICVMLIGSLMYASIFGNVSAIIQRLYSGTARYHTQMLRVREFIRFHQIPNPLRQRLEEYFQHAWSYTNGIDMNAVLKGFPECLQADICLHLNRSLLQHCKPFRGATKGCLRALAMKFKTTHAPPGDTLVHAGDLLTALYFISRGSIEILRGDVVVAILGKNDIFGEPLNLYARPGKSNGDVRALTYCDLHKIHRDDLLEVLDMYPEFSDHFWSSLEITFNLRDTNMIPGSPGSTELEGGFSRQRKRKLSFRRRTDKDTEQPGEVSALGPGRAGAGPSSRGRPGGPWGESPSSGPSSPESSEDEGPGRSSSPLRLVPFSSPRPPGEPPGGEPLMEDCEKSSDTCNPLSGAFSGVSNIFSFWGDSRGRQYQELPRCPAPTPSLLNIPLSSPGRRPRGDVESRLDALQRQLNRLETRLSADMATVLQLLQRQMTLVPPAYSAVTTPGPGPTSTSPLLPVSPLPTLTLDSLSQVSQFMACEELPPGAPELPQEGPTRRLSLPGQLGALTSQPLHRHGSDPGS
row,SMILES,"hERG current change (%, negative = inhibition) at 10uM"
1,Cn1c(CNC(=O)c2ccc(Cl)cc2)nnc1SCC(=O)N1CCOCC1,15.4%
2,C=CCN(C(=O)CNC(=O)c1ccco1)C(C(=O)NC1CCCCC1)c1ccccc1 (stereo not shown),1.1%
3,COc1cc(/C=N/NC(=O)CNC(=O)c2ccco2)ccc1O,7.95%
4,O=C(OCC(=O)c1ccccc1Cl)c1cnccn1,-0.611%
5,COc1ccc(C(=O)NCc2nnc(SCC(=O)Nc3cccc(F)c3)o2)cc1,-1.96%
6,COc1ccc(NC(=O)CN(C)CC(=O)Nc2cccc(C(C)=O)c2)cc1,18.5%
7,CS(=O)(=O)N1CCC(Oc2cccc(C(=O)NCCCC3CCCC3)c2)CC1,-30.3%
8,CN1CCN(CC(O)COc2ccc(OCC(O)CN3CCN(C)CC3)cc2)CC1 (stereo not shown),-7.27%
9,CC1CCN(C(=O)c2ccc(-n3cnnn3)cc2)CC1,-72.1%
10,CC(=O)c1ccc(NC(=S)N(Cc2ccccc2)C(C)C2CC2)cc1 (stereo not shown),5.51%
11,CC(O)c1nc2ccccc2n1CC(=O)Nc1ccc2c(c1)OCCO2 (stereo not shown),-4.28%
12,Cn1c(C(=O)NCCC2=CCCCC2)cc2c(=O)n3ccccc3nc21,19.7%
13,COc1ccc2cc(CN(CCc3ccccc3)Cc3nnnn3Cc3ccco3)c(=O)[nH]c2c1,-29.7%
14,CC(=O)Nc1ccc(NC(=O)C2CCCN(S(=O)(=O)c3ccc(-n4cnnn4)cc3)C2)cc1 (stereo not shown),0.72%
15,COC(=O)C(C)Sc1nc2c(c(=O)[nH]c(=O)n2C)n1CCCc1ccccc1 (stereo not shown),-72.2%
16,Cc1ccc(N2C(=N)SCC2=O)cc1Cl,-70.6%
17,COc1ccccc1N1CCN(CCCNC(=O)Cn2ncc3c([nH]c4ccccc43)c2=O)CC1,-68.6%
18,COc1ccc(OCC(O)CNCCNc2nccc(C(F)(F)F)n2)cc1 (stereo not shown),-23.3%
19,Oc1ccc(N2CCN(CC(O)c3ccccc3)CC2)cc1 (stereo not shown),10.4%
20,O=C(NCCCN1CCOCC1)c1cc(-c2cccs2)on1,-15.7%
21,O=C(COC(=O)/C=C/c1ccc(S(=O)(=O)N2CCOCC2)cc1)NCc1ccc(Cl)cc1,1.35%
22,O=C(NCc1ncc(C(F)(F)F)cc1Cl)Nc1ccccc1,3.57%
23,CCCCCCNC(=O)CCNS(=O)(=O)c1ccc(C)cc1,-12.8%
24,Cc1noc(C)c1CSc1nnc(C)c(=O)[nH]1,7.14%
25,Cc1ccccc1OC(C)C(=O)N1CCC(Cc2ccccc2)CC1 (stereo not shown),-17.5%
